USP1 inh = Inhibitors of USP1/UAF1: Primary Screen | hit rate 0.23% among 390,000 | Potency, µM (highest dose often 57.1 µM), inactives show top-dose activity change, negative = inhibition, usual class: inhibitors | recombinant USP1/UAF1, Ub-Rhodamine cleavage fluorescence | Ubiquitin carboxyl-terminal hydrolase 1 (Homo sapiens), O94782; also: potency is read from the fitted curve at half-maximal effect; % is scaled to controls: 0 for no effect and ±100 for the full control effect; nearly all actives have a fitted effect of over 60% in size
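1 nM enzyme complex + cpd, 15 min RT; start with Ub-Rho 150nM final; kinetic fluorescence ex 480/em 540, 6 reads q60 s. Buffer 50mM HEPES pH 7.8, 0.5mM EDTA, 0.1 mg/ml BSA, 1mM TCEP, 0.01% Tween-20.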
S2 tox = Viability Counterscreen for Primary qHTS for Inhibitors of ATXN expression; S2 cells (HEK-293 line with an ATXN2-luciferase reporter) viability, CellTiter-Fluor protease fluorescence, 24 h; Potency, µM (top dose mostly 56.7 µM), usual class: cytotoxic; hit rate 0.49% among 400,000; also: potency is read from the fitted curve at half-maximal effect; nearly all actives have a fitted effect of over 40% in size
ATXN2 expr inh = Primary qHTS for Inhibitors of ATXN expression; HEK-293 ATXN2-luciferase reporter, luminescence, 24 h; Potency, µM (titrated, usually from 57 µM), for the others: at the highest dose activity change, negative = inhibition, hits mostly inhibitors; hit rate 0.72% among 360,000; also: potency is read from the fitted curve at half-maximal effect; % is scaled to controls: 0 for no effect and ±100 for the full control effect; nearly all actives have a fitted effect of over 55% in size
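qHTS (up to 57 uM final) was run with 24 h compound exposure of reporter cells at 37 °C. Each well was multiplexed: SteadyGlo luminescence measured ATXN2-luciferase expression after a fluorogenic Gly-Phe-AFC viability readout (25 uM final).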
USP2a inh = qHTS Assay for Inhibitors of Ubiquitin-specific Protease USP2a Using CHOP2 as the Reporter; Ubiquitin carboxyl-terminal hydrolase 2 (Homo sapiens), O75604; USP2 core, Ub-CHOP2 coupled fluorogenic reporter, 485/531; Potency, µM (titrated, usually from 38.3 µM), for the others: top-dose activity change, negative = inhibition, most hits filed as inhibitors; hit rate 0.01% among 330,000;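 also: potency is read from the fitted curve at half-maximal effect; plate controls were DMSO wells for no effect and full inhibition by NEM control for full effect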
Target sequence (O75604 whole entry, looked up): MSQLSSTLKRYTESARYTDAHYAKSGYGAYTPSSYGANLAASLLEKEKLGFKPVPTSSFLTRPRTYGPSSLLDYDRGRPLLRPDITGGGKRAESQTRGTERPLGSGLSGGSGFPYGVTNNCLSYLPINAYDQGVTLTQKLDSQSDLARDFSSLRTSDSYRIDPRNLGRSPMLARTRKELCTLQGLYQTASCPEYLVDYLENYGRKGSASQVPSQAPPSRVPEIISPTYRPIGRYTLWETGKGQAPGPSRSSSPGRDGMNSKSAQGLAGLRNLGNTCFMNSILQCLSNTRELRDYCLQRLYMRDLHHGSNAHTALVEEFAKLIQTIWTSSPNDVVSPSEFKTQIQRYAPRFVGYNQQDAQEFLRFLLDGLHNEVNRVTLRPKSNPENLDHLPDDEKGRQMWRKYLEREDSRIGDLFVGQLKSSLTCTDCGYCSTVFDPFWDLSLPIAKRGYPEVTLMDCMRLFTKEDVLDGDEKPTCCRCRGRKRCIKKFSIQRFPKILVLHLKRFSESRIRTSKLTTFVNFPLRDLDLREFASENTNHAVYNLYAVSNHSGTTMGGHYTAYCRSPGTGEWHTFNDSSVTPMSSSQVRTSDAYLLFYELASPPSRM
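Deubiquitinase activity read as fluorescence (485/531 nm) after Ub-CHOP2 cleavage activates the enterokinase reporter on its substrate; USP2 core 10nM, Ub-CHOP2 and substrate 25nM each, 30min compound preincubation then 60min RT; data normalized to NEM, curves fitted.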
IL1B secr inh = qHTS for Inhibitors of Inflammasome Signaling: IL-1-beta AlphaLISA Primary Screen; hit rate 4.7% among 360,000; THP-1 LPS/ATP IL-1B secretion, AlphaLISA, 16 h; stronger effect = lower value; activity change, % at 57.5 µM; AID 743279, 2014; in the data active = activity change below about -50%; inconclusive = mostly about -30% to -49%; also: % is scaled to controls: 0 for no effect and ±100 for the full control effect
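THP-1 cells pretreated 1 hr with compounds (up to 57.5 uM final), then stimulated with LPS (250 ng/mL final) plus ATP (1.25 mM final); secreted IL-1B measured by AlphaLISA after 16 hr, decreased signal indicating inhibition.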
An asterisk follows results filed as active; i = inactive; ? = inconclusive; . = no result shown; ! = not confirmed by another sample; [ ] = dose if it differs, or a comment. Shown are actives, neighbours in structure and some others; about 4.8% of the full set was active somewhere. Unless noted, calls follow the shape of the dose curve; as a rule, active = well fitted curve in the direction sought with a large enough effect; inconclusive = small, poorly fitted or top-dose-only effect, or another doubt; inactive = no such curve, though single readings can be large; an effect the other way counts as inactive or inconclusive.

SMILES	USP1 inh	S2 tox	ATXN2 expr inh	USP2a inh	IL1B secr inh
COc1ccc(C)cc1NC(=O)N(Cc1ccc2c(c1)OCO2)C1CCN(Cc2ccccc2)CC1	-7%	i	-7%	.	.
CCn1nc(-c2ccccc2)nc2c(=O)n(C)c(=O)nc1-2	.	.	28µM*	23%	-114*
Clc1ccc(C(OCCN2CCCCC2)c2ccccc2)cc1 (centres undefined)	-12%	?	?	-1%	-51*
COc1ccc(NC2=NC(C)(C)CS2)cc1	-27%	i	0%[11.3 µM]	-1%	-55*
O=C1OC(c2ccc(O)c(S(=O)(=O)O)c2)(c2ccc(O)c(S(=O)(=O)O)c2)c2c(Br)c(Br)c(Br)c(Br)c21	.	i	-7%	.	.
CC(C)C[C@H]1C(=O)N2CCC[C@@H]2[C@]2(O)O[C@](NC(=O)[C@H]3C=C4c5cccc6[nH]c(Br)c(c56)C[C@H]4N(C)C3)(C(C)C)C(=O)N12	.	i	.	.	.
COc1ccc(C(CNC(=O)Cc2ccc(Cl)c(Cl)c2)N2CCCCC2)cc1 (centres undefined)	-6%	i	-5%	-1%	-8
CC(C)CC1C(=O)N(Cc2cn(CC3CCCCC3)nn2)CCS(=O)(=O)N1Cc1ccc(-c2ccc(F)nc2)cc1 (centres undefined)	-13%	?	?	.	-3
CCOP(=O)(C1=C(O)C(=O)C(C(C)(C)C)=CC1=O)c1ccccc1 (centres undefined)	?	i	3%	2%	35
COc1cc(CC#N)cc(OC)c1OC	.	i	4%	.	.
CCNC(=O)[C@H]1O[C@@H](n2cnc3c(N)ncnc32)[C@H](O)[C@@H]1O	-26%	i	9%	3%	19
COc1ccc(CCNCc2c(OC)ccc3ccccc23)cc1	-21%	i	.	0%	-64*
CCOc1cc2c(cc1OCC)-n1cccc1C(c1ccccc1OC)NC2 (centres undefined)	-7%	i	-28%	0%	-85*
Cc1cccc(N2C(=O)NC(=O)/C(=C\C=C\c3ccco3)C2=O)c1	-15%	?	?	4%	-96*
O=C1/C(=C\c2ccc(Cl)c(Cl)c2)N2CCC1CC2	-7%	i	9%	-1%	-79*
COc1ccc2oc(-c3cccc(NC(=O)c4ccc(C#N)cc4F)c3)nc2c1	-31%	?	0%	.	.
CCOC(=O)c1c(NS(=O)(=O)c2ccccc2)n(CCCOC)c2nc3ccccc3nc12	1.8µM*	.	-12%	2%	-96*
CCCCNC(=O)c1c(N)n(CCCOC)c2nc3ccccc3nc12	11µM*	.	-19%	-1%	?
Cc1ccc(-c2nc(CN3C(=O)CN=C(c4ccccc4Cl)c4cc(Cl)ccc43)c(C)o2)cc1	-31%	?	-9%	.	.
CC12CCC(O)CC1CCC1C2CCC2(C)C(C3=CC(=O)OC3)C(O)CC12O (centres undefined)	4%	?	?	.	-74*
COc1ccccc1CN1CCCC(C(=O)c2ccccc2OC)C1 (centres undefined)	-13%	i	-9%	0%	-11
CC[C@H](C)/C=C(C)/C=C/C1=CC2=C(Cl)C(=O)[C@@](C)(OC(C)=O)C(=O)C2=CO1	32µM*	?	-36%	.	-13
COC1CC(=C(c2cccs2)c2cccs2)C[N+](C)(C)C1 (centres undefined)	.	i	-3%	.	.
Nc1ccccc1	.	i	13%	.	.
CN1CCC(O)(c2cccs2)C(C(=O)c2cccs2)C1 (centres undefined)	-17%	i	19%	2%	-94*
SMILES	USP1 inh	S2 tox	ATXN2 expr inh	USP2a inh	IL1B secr inh
CC(C)c1ccc(NC(=O)Nc2nc(C(N)CCc3ccccc3)cs2)cc1 (centres undefined)	.	28µM*	28µM*	.	-106*
N#Cc1c(Br)n(C2OC(CO)C(O)C2O)c2ncnc(N)c12 (centres undefined)	-25%	?	2.5µM*	.	-69*
COc1ccc(-n2nnnc2C(CCc2ccccc2)N2CCC3(CC2)C(=O)NCN3c2ccccc2)cc1 (centres undefined)	.	?	?	.	-67*
COCCNC(=O)c1c(N)n(CCC(C)C)c2nc3ccccc3nc12	?	.	-15%	-9%	-116*
C[C@H]1CNC(=O)c2c(C(=O)Nc3cccc(Cl)c3)ncn21	10%	i	5%	.	0
CCC[C@@](C)(COC(N)=O)COC(=O)NC(C)C	.	i	.	.	.
CC[C@]1(O)CC[C@H]2[C@@H]3CCC4=CCCC[C@@H]4[C@H]3CC[C@@]21C	.	?	-23%	.	.
O=C(COc1cc(Cl)ccc1Cl)Nc1ccc(Cl)cc1C(=O)c1ccccc1	2%	.	.	.	.
CC(C)C[C@H]1C(=O)N2CCC[C@H]2[C@]2(O)O[C@](NC(=O)[C@@H]3C=C4c5cccc6[nH]cc(c56)C[C@H]4N(C)C3)(C(C)C)C(=O)N12	18µM*	i	-20%	?	-2
Cc1ccc2c(C)c3ccc4ccccc4c3c[n+]2c1	-16%	i	?	.	-66*
O=C1NCN(c2ccccc2)C12CCN(C(c1cc3ccccc3o1)c1nnnn1C1CCCC1)CC2 (centres undefined)	.	?	?	.	-65*
NC(N)=NOCC[C@H](N)C(=O)O	.	i	.	.	.
Cc1ccc(NC(=O)Nc2ccc3nc(N4CCN(C)CC4)cc(C)c3c2)cc1F	-5%	?	16%	.	.
O=[N+]([O-])c1ccc(N2CCCC2)c2ncccc12	1%	i	-9%[11.3 µM]	12%	-9
CC[C@H](CO)NC(=O)[C@H]1C=C2c3cccc4[nH]cc(c34)C[C@@H]2N(C)C1	.	i	.	.	.
CC(=O)O[C@H]1[C@H]2O[C@]23[C@@H]2CC[C@]4(O)C[C@@H](O)CC[C@]4(C)C2CC[C@]3(C)[C@H]1c1ccc(=O)oc1 (some centres undefined)	17%	?	0.32µM*	0%	?

Screening results (PubChem BioAssay)
